{"source": "the supplement of paper PMC6555819", "data": [{"tested_on": "VDR:RXRa (NR concentration 270 nM, RXRa partner concentration 90 nM)", "assay": "PBM binding z-score (relative to random genomic background probes); higher = stronger binding; sequences stand for … in GC…GCGATTGACAGCGTAGAATGAAGG", "procedure": "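Protein-binding microarray (Agilent 4x180K custom design, double-stranded 60-nt probes: 5' GC cap, 34-nt variable region, 24-nt constant primer region; full probe sequence given). Purified or IVT nuclear receptor:RXRα heterodimers (3:1 NR:RXRα, mostly 270:90 nM) or homodimers were incubated for 1 h in PBS with 2% milk and no ligand, then detected with Alexa488 antibodies. Fluorescence from o1-orientation probes (~5 replicates averaged) was converted to z-scores against 500 random hg19 background probes. Variable regions are seed direct-repeat (DR0–DR5) sites, all their single-nucleotide variants and half-site ablations.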", "values": [{"sequence": "ACTATTAGTAGAGACGAGGGCAACCGATAGGTTG", "PBM binding z-score": 0.332}, {"sequence": "TAGAGTAGGTTAGGGGCATTCAGAATGGCGTCGA", "PBM binding z-score": 1.06}, {"sequence": "TGTCGGAGGACACGAAAGGTCAGAGCTCGACATC", "PBM binding z-score": 3.34}, {"sequence": "GGATCGAGGGCAAAGTTGATAGCATCTGTCGACG", "PBM binding z-score": 1.44}, {"sequence": "CGCCCAAGGTCATAGGAGGTCAGTGAAGACAGAT", "PBM binding z-score": 6.21}, {"sequence": "ACAGACAGGTGATGAAGGCAACTCAGGCTATCAT", "PBM binding z-score": -0.257}, {"sequence": "ATCTCTAGATAAGACTCAGTTCAGTGAAGAACGC", "PBM binding z-score": 0.209}, {"sequence": "CGTCCAAGGTCAGAGAGTTCAGTGAATGCCGAGT", "PBM binding z-score": 7.65}, {"sequence": "CGAACGAGGGAATGAGTTGATAGCAAATGCCGAT", "PBM binding z-score": -0.28}, {"sequence": "TTACCAAGGAGAAGGTCGTTGATCCCTCTGTAGA", "PBM binding z-score": 0.838}, {"sequence": "CGGACGAGGGCATGAGTTGATAGCAAATGCCGAT", "PBM binding z-score": 1.21}, {"sequence": "CCGACTGCGGCAGAAAGGTTACCATACCATCCGG", "PBM binding z-score": 0.485}, {"sequence": "GCAGTCAGGTGAAACGCAGGTAACTCAGGGTGGC", "PBM binding z-score": -0.464}, {"sequence": "CCTTCCGGGTCACTCCAGGTTATAGCATCGGAGT", "PBM binding z-score": 4.21}, {"sequence": "GCTTACGGGTCAAAGGTTATAGCGTGAATAGAAT", "PBM binding z-score": 5.55}, {"sequence": "CCTGCTATGTCAATGGTCAGCTAAAGCAGCTCGC", "PBM binding z-score": -0.397}, {"sequence": "CCTGCTAGGTCAGTGGTCAGCTAAAGCAGCTCGC", "PBM binding z-score": -0.183}, {"sequence": "CCTTACGGGTCACTCCAGGTTATAACATCGGAGT", "PBM binding z-score": 4.09}, {"sequence": "TGTCCAAGTTCAAAGGTAACGTAAGTATCCACAC", "PBM binding z-score": 4.6}, {"sequence": "TCTTGTACATCAAAGGTTAAGAAAGCCGAAGCCT", "PBM binding z-score": 1.55}, {"sequence": "AGAATGAGGTTATACGTAGAACAGGGAAGAAAGT", "PBM binding z-score": 1.26}, {"sequence": "CCTATTAGTTGACCATAAGGGCAACCGGAGCTCG", "PBM binding z-score": 0.682}, {"sequence": "GCTCGGTGGACAAGGTCAGAGCTTTGTCCGTAGA", "PBM binding z-score": 1.48}, {"sequence": "AGAACGAGGGCTCGCTGAGTTGATAGCAGAGTAG", "PBM binding z-score": -0.517}, {"sequence": "CAAACTAGGGCAAGAGGTCAAAGTCCGCTTCCCG", "PBM binding z-score": 5.08}, {"sequence": "ACTATTAGTTGAGACGAGTGCAACCGATAGGTTG", "PBM binding z-score": 0.942}, {"sequence": "CCGACTGGGGCATACGGTTACCATAAGCCAGCCC", "PBM binding z-score": -0.577}, {"sequence": "TCTTGTAGATCAAGCAGGTTAAGACAGCCTGAGT", "PBM binding z-score": 0.279}, {"sequence": "AATACAGGGTCACTAGGCCAGTGTAGGTACGAAT", "PBM binding z-score": 4.26}, {"sequence": "CCGACTGGGGCAAAGGTTTCCATACTCAGTACGA", "PBM binding z-score": -0.277}, {"sequence": "TCATATAGGTAATACAGGTGGAAGTCGGCATCTA", "PBM binding z-score": 1.14}, {"sequence": "CCTACTAGTTGACCATAAGGGCAACCGAAGCTCG", "PBM binding z-score": 0.471}, {"sequence": "ACTATTAGGTGAGACGAGGGCAACCGATAGGTTG", "PBM binding z-score": 1.77}, {"sequence": "GCTCGGAGGACAAGGGCAGAGCTTTGTCCGTAGA", "PBM binding z-score": -0.692}, {"sequence": "CCTACTGGGCCAAACAGGTCATTGATGCCGATAA", "PBM binding z-score": 2.82}, {"sequence": "AGTCAAAGTTCACTAGGTAACGTAAGATTCAGCT", "PBM binding z-score": 3.83}, {"sequence": "ACAAGCAGGCCAAGTTTGGGTCACTCAAACAAAG", "PBM binding z-score": 0.676}, {"sequence": "CCTACTGGGCCATTCAGAGGTCGTTGATCATATG", "PBM binding z-score": 1.49}, {"sequence": "ACTAGTTGGTCGGCTGAGGTCACACACAATTCGG", "PBM binding z-score": 3.94}, {"sequence": "TCTAGATGGTCACGGAGGTCACACACGACGGGTA", "PBM binding z-score": 6.25}]}]}
